# Out of some 5,500 compounds screened, about 2,000 (36%) were called active. Inconclusive results (about 18%) are left out. The list shows a part of the results. A number with no mark means an inactive call. Rule as the data show it: active = normalized growth mostly below about 0.91 (no sharp cut-off); inconclusive = no clear call, values can overlap the other calls; inactive = mostly above about 0.92.
# Experiment: chemical genetic growth profiling, strain panel (AID 1159580);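 also: tested at 20 µM; growth read once vehicle control cultures reached saturation at 30 °C; 1 = growth at the plate median or of vehicle wells; lower values mean less growth of the strain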
# Details: growth OD
smiles,measurement,setting,value
CC[C@]12CCCN3CCc4c(n(c5ccccc45)C(=O)C1)[C@@H]32,normalized growth,"S. cerevisiae deletion strains, locus YJL187C, strain SWE1 (second series), hits give low values",0.966
same,normalized growth,"S. cerevisiae deletion strains, locus YJL187C, strain SWE1, hits give low values",1.01
same,normalized growth,"S. cerevisiae deletion strains, locus YJR043C, strain POL32, hits give low values",0.998
same,normalized growth,"S. cerevisiae deletion strains, locus YKL009W, strain mrt4, hits give low values",0.95
same,normalized growth,"S. cerevisiae deletion strains, locus YKL068W, hits give low values",0.981
same,normalized growth,"S. cerevisiae deletion strains, locus YKL085W, strain MDH1 (second series), hits give low values",0.976
same,normalized growth,"S. cerevisiae deletion strains, locus YKL085W, strain MDH1, hits give low values",0.976
same,normalized growth,"S. cerevisiae deletion strains, locus YKL160W, strain elf1, hits give low values",0.974
same,normalized growth,"S. cerevisiae deletion strains, locus YKL190W, strain CNB1, hits give low values",0.941
same,normalized growth,"S. cerevisiae deletion strains, locus YKR001C, strain vps1, hits give low values",0.955
same,normalized growth,"S. cerevisiae deletion strains, locus YKR026C, strain gcn3, hits give low values",0.996
same,normalized growth,"S. cerevisiae deletion strains, locus YKR091W, strain srl3, hits give low values",0.996
same,normalized growth,"S. cerevisiae deletion strains, locus YLL001W, strain dnm1, hits give low values",0.956
same,normalized growth,"S. cerevisiae deletion strains, locus YLL026W, hits give low values",0.994
same,normalized growth,"S. cerevisiae deletion strains, locus YLL041C, strain sdh2, hits give low values",1.01
same,normalized growth,"S. cerevisiae deletion strains, locus YLR027C, strain aat2, hits give low values",1.01
same,normalized growth,"S. cerevisiae deletion strains, locus YLR039C, strain RIC1, hits give low values",0.741
same,normalized growth,"S. cerevisiae deletion strains, locus YLR058C, strain SHM2, hits give low values",0.991
same,normalized growth,"S. cerevisiae deletion strains, locus YLR102C, strain apc9, hits give low values",0.985
same,normalized growth,"S. cerevisiae deletion strains, locus YLR221C, strain rsa3, hits give low values",1.04
same,normalized growth,"S. cerevisiae deletion strains, locus YLR258W, strain gsy2, hits give low values",1
same,normalized growth,"S. cerevisiae deletion strains, locus YLR262C, strain YPT6 (second series), hits give low values",0.991
same,normalized growth,"S. cerevisiae deletion strains, locus YLR262C, strain YPT6, hits give low values",0.776
same,normalized growth,"S. cerevisiae deletion strains, locus YLR268W, strain sec22, hits give low values",0.971
same,normalized growth,"S. cerevisiae deletion strains, locus YLR320W, strain mms22, hits give low values",1
same,normalized growth,"S. cerevisiae deletion strains, locus YLR330W, strain CHS5, hits give low values",0.956
same,normalized growth,"S. cerevisiae deletion strains, locus YLR342W, strain FKS1 (second series), hits give low values",1.21 [resistant] (active)
same,normalized growth,"S. cerevisiae deletion strains, locus YLR342W, strain FKS1, hits give low values",0.999
same,normalized growth,"S. cerevisiae deletion strains, locus YLR357W, strain rsc2, hits give low values",0.994
same,normalized growth,"S. cerevisiae deletion strains, locus YLR370C, strain arc18, hits give low values",0.996
same,normalized growth,"S. cerevisiae deletion strains, locus YLR371W, strain rom2, hits give low values",0.983
same,normalized growth,"S. cerevisiae deletion strains, locus YLR384C, strain iki3, hits give low values",1.03
same,normalized growth,"S. cerevisiae deletion strains, locus YLR418C, strain cdc73, hits give low values",0.906
same,normalized growth,"S. cerevisiae deletion strains, locus YML016C, strain PPZ1, hits give low values",1
same,normalized growth,"S. cerevisiae deletion strains, locus YML032C, strain rad52, hits give low values",0.99
same,normalized growth,"S. cerevisiae deletion strains, locus YML120C, strain ndi1, hits give low values",0.986
same,normalized growth,"S. cerevisiae deletion strains, locus YML124C, strain tub3, hits give low values",0.979
same,normalized growth,"S. cerevisiae deletion strains, locus YMR058W, strain fet3, hits give low values",1.01
same,normalized growth,"S. cerevisiae deletion strains, locus YMR078C, strain ctf18, hits give low values",0.973
same,normalized growth,"S. cerevisiae deletion strains, locus YMR125W, strain sto1, hits give low values",0.994
same,normalized growth,"S. cerevisiae deletion strains, locus YMR129W, hits give low values",1
same,normalized growth,"S. cerevisiae deletion strains, locus YMR205C, strain PFK2, hits give low values",0.991
same,normalized growth,"S. cerevisiae deletion strains, locus YMR223W, strain ubp8, hits give low values",0.968
same,normalized growth,"S. cerevisiae deletion strains, locus YMR231W, strain pep5, hits give low values",0.997
same,normalized growth,"S. cerevisiae deletion strains, locus YMR307W, strain GAS1, hits give low values",0.685
same,normalized growth,"S. cerevisiae deletion strains, locus YNL067W, strain RPL9B, hits give low values",0.906
same,normalized growth,"S. cerevisiae deletion strains, locus YNL071W, strain lat1, hits give low values",0.996
same,normalized growth,"S. cerevisiae deletion strains, locus YNL209W, strain ssb2, hits give low values",0.983
same,normalized growth,"S. cerevisiae deletion strains, locus YNL233W, strain BNI4, hits give low values",0.943
same,normalized growth,"S. cerevisiae deletion strains, locus YNL248C, strain rpa49, hits give low values",1.02
same,normalized growth,"S. cerevisiae deletion strains, locus YNL250W, strain rad50, hits give low values",0.988
same,normalized growth,"S. cerevisiae deletion strains, locus YNL271C, strain bni1, hits give low values",0.978
same,normalized growth,"S. cerevisiae deletion strains, locus YNL298W, strain CLA4, hits give low values",0.998
same,normalized growth,"S. cerevisiae deletion strains, locus YNL307C, strain MCK1, hits give low values",0.984
same,normalized growth,"S. cerevisiae deletion strains, locus YNL322C, strain KRE1 (second series), hits give low values",0.979
same,normalized growth,"S. cerevisiae deletion strains, locus YNL322C, strain KRE1, hits give low values",0.983
same,normalized growth,"S. cerevisiae deletion strains, locus YNR049C, strain mso1, hits give low values",1.01
same,normalized growth,"S. cerevisiae deletion strains, locus YNR052C, strain pop2, hits give low values",0.986
same,normalized growth,"S. cerevisiae deletion strains, locus YOL012C, strain htz1",0.684
same,normalized growth,"S. cerevisiae deletion strains, locus YOL147C, strain pex11, hits give low values",0.989
same,normalized growth,"S. cerevisiae deletion strains, locus YOR001W, strain rrp6, hits give low values",1.02
same,normalized growth,"S. cerevisiae deletion strains, locus YOR061W, strain CKA2, hits give low values",0.966
same,normalized growth,"S. cerevisiae deletion strains, locus YOR069W, strain VPS5, hits give low values",0.987
same,normalized growth,"S. cerevisiae deletion strains, locus YOR070C, strain gyp1, hits give low values",1
same,normalized growth,"S. cerevisiae deletion strains, locus YOR080W, strain dia2, hits give low values",1
same,normalized growth,"S. cerevisiae deletion strains, locus YOR083W, strain WHI5, hits give low values",0.972
same,normalized growth,"S. cerevisiae deletion strains, locus YOR106W, strain vam3, hits give low values",0.981
same,normalized growth,"S. cerevisiae deletion strains, locus YOR136W, strain idh2, hits give low values",0.977
same,normalized growth,"S. cerevisiae deletion strains, locus YOR144C, strain elg1, hits give low values",0.99
same,normalized growth,"S. cerevisiae deletion strains, locus YOR184W, strain ser1, hits give low values",0.94
same,normalized growth,"S. cerevisiae deletion strains, locus YOR265W, strain rbl2, hits give low values",0.994
same,normalized growth,"S. cerevisiae deletion strains, locus YOR270C, strain vph1, hits give low values",1.06
same,normalized growth,"S. cerevisiae deletion strains, locus YOR290C, strain snf2, hits give low values",0.98
same,normalized growth,"S. cerevisiae deletion strains, locus YOR316C, strain cot1, hits give low values",0.987
same,normalized growth,"S. cerevisiae deletion strains, locus YPL051W, strain arl3, hits give low values",0.968
same,normalized growth,"S. cerevisiae deletion strains, locus YPL078C, strain atp4, hits give low values",0.969
same,normalized growth,"S. cerevisiae deletion strains, locus YPL106C, strain sse1, hits give low values",0.973
same,normalized growth,"S. cerevisiae deletion strains, locus YPL240C, strain hsp82, hits give low values",1
same,normalized growth,"S. cerevisiae deletion strains, locus YPL241C, strain CIN2, hits give low values",0.991
same,normalized growth,"S. cerevisiae deletion strains, locus YPR119W, strain clb2, hits give low values",0.976
same,normalized growth,"S. cerevisiae deletion strains, locus YPR141C, strain kar3, hits give low values",0.977
same,normalized growth,"S. cerevisiae deletion strains, locus YPR163C, strain tif3, hits give low values",0.988
same,normalized growth,"S. cerevisiae deletion strains, locus YPR167C, strain met16, hits give low values",0.974
same,normalized growth,"S. cerevisiae deletion strains, strain wtn01, hits give low values",0.973
same,normalized growth,"S. cerevisiae strains, strain wild type, hits give low values",0.967
